From PubChem BioAssay
In the library only some 17% were active in any assay of this set; here they are far more common.
HT1080 IDH1KD tx: qHTS for induction of synthetic lethality in tumor cells producing 2HG: qHTS for the HT-1080-IDH1KD cell line; HT-1080 IDH1 knockdown viability, ATP luminescence, 48 h; Potency, µM (series often up to 46.1 µM), inactives show at the top dose activity, negative = toxicity, hits mostly cytotoxic; 2% of 360,000 active;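 further: 0% = DMSO wells and -100% = cell-free medium wells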
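After a 2 h attachment period, IDH1KD HT-1080 cells took pin-transferred compound for 48 h at 37 °C; ATP-based luminescence after 10 min room-temperature reagent incubation reported viability.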
DT40 TDP1 no CPT: qHTS for Inhibitors of human tyrosyl-DNA phosphodiesterase 1 (TDP1): qHTS in cells in absence of CPT; DT40 Tdp1-/- hTDP1 cells, no CPT, ATP luminescence, 48 h; Potency, µM (series often up to 46.2 µM), inactives show at the top dose activity change, negative = growth inhibition, hits mostly inhibitors; 15% of 420,000 active; AID 686978, 2013; further: on the % scale 0 is the no-effect control and ±100 the full control effect; nearly all actives have a fitted effect of over 55% in size
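Compound effects on proliferation are scored in DT40 Tdp1-/-;hTDP1 cells in the absence of CPT. ATP levels (CellTiter-Glo luminescence) are recorded after a ≥48 hr, 37 °C incubation.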
HepG2 tox: qHTS for Inhibitors of TGF-b: Cytotox Counterscreen; HepG2 CAGA-GFP viability, ATP luminescence, 18 h; Potency, µM (titrated, usually from 46.1 µM), for inactives: at the highest dose activity change, negative = cytotoxicity, most hits filed as cytotoxic; 0.76% of 410,000 active
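HepG2 CAGA-GFP cells (1000/well, DMEM with 1% FBS) received compound, then TGF-beta at 500 pg/mL final, and were incubated 18 hours at 37 degrees C. Viability was read by CellTiter-Glo luminescence. Media-only wells were set as complete cell-killing and DMSO as no toxicity.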
TDP1 cell CPT: qHTS for Inhibitors of human tyrosyl-DNA phosphodiesterase 1 (TDP1): qHTS in cells in presence of CPT | chicken DT40 Tdp1-/-;hTDP1 cells + 20 nM CPT, ATP luminescence, 48 h | Potency, µM (doses to about 46.2 µM), for inactives: at the top dose activity change, negative = growth inhibition, hits mostly inhibitors | 12% of 420,000 active | AID 686979, 2013; further: on the % scale 0 is the no-effect control and ±100 the full control effect; nearly all actives have a fitted effect of over 55% in size
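Chicken DT40 Tdp1-/- cells stably complemented with human TDP1 were seeded at 400 cells/well in medium containing 20 nM camptothecin, exposed to pin-transferred compounds, and grown at 37 °C for at least 48 hr. Viability was read as ATP luminescence.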
TGFb SMAD3 inh: qHTS for Inhibitors of TGF-b; Potency, µM (doses to about 46.1 µM), for inactives: at the top dose activity, negative = inhibition, hits mostly inhibitors; HepG2 CAGA-GFP TGF-b/SMAD3 reporter, GFP fluorescence, 18 h; TGF-beta stimulated, 500 pg/mL final; AID 588855, 2011; 1.2% of 410,000 active; further: on the % scale 0 is the no-effect control and ±100 the full control effect; nearly all actives have a fitted effect of over 65% in size
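Per well, imaged GFP fluorescence of HEPG2 CAGA-GFP cells gives the signal; cells get compound, then TGF-beta (500 pg/mL final), 18 h at 37 degrees C; %Activity versus -TGF-beta and +DMSO controls.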
HT1080-NT tox: qHTS for induction of synthetic lethality in tumor cells producing 2HG: qHTS for the HT-1080-NT fibrosarcoma cell line | 1.6% of 360,000 active | Potency, µM (titrated, usually from 46.1 µM), for the others: top-dose activity, negative = less viability, usual class: cytotoxic | AID 686970, 2013 | HT-1080-NT fibrosarcoma viability, CellTiter-Glo ATP luminescence, 48 h;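 further: NT is the 2HG producing partner of a matched IDH1 knockdown line; 0% = DMSO-treated cells and -100% = media-only wells without cells; nearly all actives have a fitted effect of over 55% in size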
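Read-out is CellTiter-Glo luminescence after 10 minutes at room temperature, following 48 hours' compound treatment of HT-1080-NT cells (750 cells/well, RPMI, 5% FBS, 37 degrees C).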
Active calls of the source: *. The call rests on the fitted dose curve; in most records, active means well fitted curve in the direction sought with a large enough effect; inconclusive means small, poorly fitted or top-dose-only effect, or another doubt; inactive means no such curve, though single readings can be large; an effect the other way counts as inactive or inconclusive. Potency means the concentration at half of the fitted maximal effect.

`COc1ccc(/C=N/n2cnc3c([nH]c4ccccc43)c2=O)cc1CO` gave HT1080 IDH1KD tx 3%, DT40 TDP1 no CPT inconclusive, HepG2 tox -8%, TDP1 cell CPT inconclusive, TGFb SMAD3 inh -12% and HT1080-NT tox 0%.
For Cc1c(C(=O)N2CCN(Cc3ccc4c(c3)OCO4)CC2)sc2ncnc(N3CCN(c4ccccc4)CC3)c12 the results were HT1080 IDH1KD tx inconclusive, DT40 TDP1 no CPT 4.6µM*, HepG2 tox -3%, TDP1 cell CPT inconclusive, TGFb SMAD3 inh inconclusive and HT1080-NT tox 0%.
Screening COC(=O)Cc1c[nH]c2cccc(OCC(O)CN(Cc3ccc([N+](=O)[O-])cc3)C(C)(C)C)c12 (configuration not stated) returned HT1080 IDH1KD tx -13%, DT40 TDP1 no CPT 18µM*, HepG2 tox -39%, TDP1 cell CPT inconclusive, TGFb SMAD3 inh -18% and HT1080-NT tox 1%.
`Cn1c(SCc2ccc(C(C)(C)C)cc2)nnc1C1COc2ccccc2O1` (configuration not stated) gave HT1080 IDH1KD tx inconclusive, DT40 TDP1 no CPT inconclusive, HepG2 tox -2%, TDP1 cell CPT -25%, TGFb SMAD3 inh 22µM* and HT1080-NT tox -9%.
CCc1ccc(CNCc2ccc(F)cc2)cc1 was read as HT1080 IDH1KD tx -3%, DT40 TDP1 no CPT -4%, HepG2 tox -1%, TDP1 cell CPT -7%, TGFb SMAD3 inh 1% and HT1080-NT tox -1%.
For Cc1oc(-c2ccc(C(=O)NCc3ccc(Cl)cc3)cc2)nc1CS(=O)(=O)c1ccccc1 the results were DT40 TDP1 no CPT inconclusive, HepG2 tox -21%, TDP1 cell CPT inconclusive and TGFb SMAD3 inh inconclusive.
For Cc1cnc(C(=O)NC2CC(C)(C)Cc3c2cnn3-c2cccc(F)c2)cn1 (configuration not stated) the results were HT1080 IDH1KD tx -5%, DT40 TDP1 no CPT inconclusive, HepG2 tox -60%, TDP1 cell CPT inconclusive, TGFb SMAD3 inh -13% and HT1080-NT tox 2%.
For COc1cc(-c2cc(C(=O)OCC(=O)NC3CC3)c3ccccc3n2)cc(OC)c1OC the results were HT1080 IDH1KD tx -11%, DT40 TDP1 no CPT 18µM*, HepG2 tox -8%, TDP1 cell CPT inconclusive, TGFb SMAD3 inh -4% and HT1080-NT tox -11%.
CCN(CC1CCCN(CCc2cccc(F)c2)C1)C(=O)c1ccc(CSC)o1 (configuration not stated) was read as HT1080 IDH1KD tx -25%, DT40 TDP1 no CPT 23µM*, HepG2 tox 2%, TDP1 cell CPT inconclusive, TGFb SMAD3 inh 0% and HT1080-NT tox -5%.
For Cc1cc(C)cc(-n2ccn(CC(=O)Nc3ccccc3F)c(=O)c2=O)c1 the results were DT40 TDP1 no CPT -4%, HepG2 tox -14%, TDP1 cell CPT 0% and TGFb SMAD3 inh -3%.
Cc1ccc(Nc2nnc(-c3ccc(C)c(S(=O)(=O)N4CCOCC4)c3)c3ccccc23)c(C)c1 was read as DT40 TDP1 no CPT 16µM*, HepG2 tox 2%, TDP1 cell CPT inconclusive and TGFb SMAD3 inh 16%.
